Assay outcomes from PubChem.
This is a sample that favours compounds with a hit; in the whole collection about 0.9% have one here.
PPARg SRC3 recr: agonists of human PPARgamma SRC-3 coactivator recruitment. P37231. biochemical PPARgamma/SRC-3 coactivator recruitment assay. activation, % at 8 µM. hit rate 0.26% among 200,000; in the data active means activation above about 23%;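 further: 0% = DMSO and 100% = reference agonist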
Target sequence (P37231 whole entry, looked up): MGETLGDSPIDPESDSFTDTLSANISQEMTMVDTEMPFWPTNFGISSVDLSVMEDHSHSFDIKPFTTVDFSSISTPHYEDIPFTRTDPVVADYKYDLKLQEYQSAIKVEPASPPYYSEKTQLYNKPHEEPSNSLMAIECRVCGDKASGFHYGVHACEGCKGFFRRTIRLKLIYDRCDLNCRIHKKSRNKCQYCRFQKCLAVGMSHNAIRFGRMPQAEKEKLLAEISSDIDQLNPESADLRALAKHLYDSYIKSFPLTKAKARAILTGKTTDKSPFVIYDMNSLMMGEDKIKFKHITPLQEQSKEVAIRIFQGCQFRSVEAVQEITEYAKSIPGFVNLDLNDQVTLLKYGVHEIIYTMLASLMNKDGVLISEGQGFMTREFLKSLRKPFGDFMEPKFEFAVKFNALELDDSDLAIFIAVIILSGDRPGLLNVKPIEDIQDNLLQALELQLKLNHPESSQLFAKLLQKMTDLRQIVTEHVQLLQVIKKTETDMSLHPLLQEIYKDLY
SRC1 TRFRET art: TR-FRET artefact, counter-screen to PPARgamma/SRC-1 agonist assay | TR-FRET detection artefact counter-screen, emission ratio; hits give high values | TR-FRET ratio at 8 µM | hit rate 0.34% among 99,000 | AID 1051; in the data active means TR-FRET ratio above about 2300
PPARg SRC-1 ag: PPARgamma-driven SRC-1 recruitment agonism; hit rate 0.41% among 200,000; PPARgamma-SRC-1 coactivator recruitment biochemical assay; activation, % at 8 µM; P37231; AID 631; in the data active means activation above about 19%;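 further: 0% = DMSO and 100% = reference agonist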
SRC2 TRFRET art: flags TR-FRET format artefacts in PPARgamma SRC-2 recruitment agonist screen | TR-FRET ratio at 8 µM | TR-FRET artefact counter-screen; hits give high values | hit rate 0.4% among 200,000 | AID 1049; in the data active means TR-FRET ratio above about 2000
PPARg SRC2 recr: PPARgamma-driven SRC-2 recruitment agonism. AID 1032. activation, % at 8 µM. P37231. hit rate 0.34% among 200,000. PPARgamma LBD-SRC-2 recruitment, biochemical;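 further: 0% = vehicle and 100% = reference agonist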
SRC3 TRFRET art: TR-FRET artefact, counter-screen to PPARgamma/SRC-3 agonist assay; PPARgamma/SRC-3 format; hits give high values; TR-FRET ratio at 8 µM; hit rate 0.39% among 99,000; in the data active means TR-FRET ratio above about 2000
PPARg SRC2 conf: human PPARgamma SRC-2 recruitment agonism, confirmation. AID 1297. biochemical SRC-2 recruitment by PPARgamma. hit rate 52% among 790. shares compounds with PPARg SRC3 recr. activation, % at 8 µM;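 further: 0% = vehicle alone and 100% = reference agonist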
PPARg SRC1 ag: human PPARgamma SRC-1 recruitment agonism, confirmation | PPARgamma–SRC-1 coactivator recruitment biochemical assay | shares compounds with PPARg SRC3 recr | AID 1300 | hit rate 43% among 790 | activation, % at 8 µM; in the data active means activation above about 20%;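 further: 0% = vehicle wells and 100% = reference agonist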
PPARg SRC3 ag: confirmation of agonists of SRC-3 recruitment by human PPARgamma; shares compounds with PPARg SRC3 recr; biochemical PPARgamma-SRC-3 coactivator recruitment, agonist mode; activation, % at 8 µM; hit rate 29% among 790; in the data active means activation above about 24%;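 further: 0% = vehicle wells and 100% = reference agonist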
Active calls of the source: *; . = no result shown. Unless noted, no stated cut-off is given here; in the data, active means activation above about 22%; inactive means the rest.

SMILES	PPARg SRC3 recr	SRC1 TRFRET art	PPARg SRC-1 ag	SRC2 TRFRET art	PPARg SRC2 recr	SRC3 TRFRET art	PPARg SRC2 conf	PPARg SRC1 ag	PPARg SRC3 ag
CCn1c(SCC(=O)Nc2cc3oc4ccccc4c3cc2OC)nnc1-c1cccs1	12	.	5	1548	26*	.	5	0	2
Cc1ccc(Sc2ccc(NC(=O)c3ccc(S(C)(=O)=O)cc3Cl)cc2)cc1	33*	.	54*	1563	-1	.	24*	21*	14
COc1ccc(/C=N/c2c(-c3ccco3)nc3ccccn23)cc1OC	29*	.	34*	1874	23*	.	17	8	6
CCCCN(C(=O)CN1CCOCC1)c1c(N)n(CC(C)C)c(=O)[nH]c1=O	0	1591	0	1564	0	1429	.	.	.
O=C(c1ccco1)N1CCN(C(=O)c2cc(-c3ccncc3)nc3ccc(Br)cc23)CC1	15	.	9	1679	5	.	.	.	.
O=C(COC(=O)/C(=C/c1cccs1)c1cccs1)NC(c1ccccc1)c1ccccc1	-4	1676	-2	1560	16	1678	.	.	.
Cc1cccc[n+]1C1C(c2ccccc2)C(C#N)=C(C(=C=[N-])C#N)NC1(O)C1CC1 (stereo not given)	29*	.	15	2096*	26*	.	30*	20*	19
O=C1N=c2ccccc2=C1c1sc(=S)n(NC(=O)c2cccc(O)c2)c1O	14	2026	22*	1790	12	2060*	35*	27*	22
Cc1cc(C)c2cc(C#N)c(N3CCCN(S(=O)(=O)c4ccccc4)CC3)nc2c1	4	.	-1	1481	2	.	.	.	.
N#Cc1cc(Oc2cccc3cccnc23)c(-n2nnc3ccccc32)cc1C#N	5	.	5	1613	3	.	.	.	.
COc1ccc(-c2cn3c(C)c(C(=O)Nc4cc(NC(C)=O)ccc4OC)sc3n2)cc1	47*	.	23*	2510*	39*	.	41*	34*	25*
O=C(CSc1nnc(-c2cccs2)n1-c1ccccc1)Nc1ccccc1	31*	.	46*	1837	64*	.	20	17	9
CC1=NN(C(=O)CCc2ccccc2)C(O)(c2ccncc2)C1 (stereo not given)	-3	1808	7	1605	-4	1482	.	.	.
O=C(Nc1cccnc1)c1sc(Nc2ccccc2)nc1-c1ccccc1	42*	3708*	48*	2618*	55*	3330*	79*	59*	54*
CCOC(=O)c1ccc2c(c1)[nH]c(=S)n2CC	20	2451*	23*	1960	28*	2330*	50*	37*	30*
CCn1c(=O)cc(SCC(=O)NCCCN2CCC(C)CC2)c2ccccc21	9	2386*	14	1872	26*	1905	21	13	12
COc1ccc(OC)c(C2C(C(=O)c3cc4ccccc4o3)=C(O)C(=O)N2c2cc(C)on2)c1 (stereo not given)	15	.	19*	2296*	22*	.	28*	21*	17
Cc1ccc(NC(=O)CSc2nnc(-c3cccs3)o2)cc1S(=O)(=O)N1CCCCC1	1	1937	3	1544	3	1635	.	.	.
COc1ccc(CCN(C)C(=O)C2CCN(Cc3cccc(OC)c3OC)CC2)cc1OC	2	1601	0	1304	-2	1640	.	.	.
CN(C)/C=C/c1oc2ccc(O)cc2c1[N+](=O)[O-]	18	2270	19	1792	24*	1948	14	14	14
CC(C)CC(=O)NC(NC(=S)Nc1sc2c(c1C#N)CCCC2)C(Cl)(Cl)Cl (stereo not given)	6	.	-3	1736	-1	.	.	.	.
COc1cc2c(cc1OC)CN(C1CC(=O)N(c3c(C)cccc3C)C1=O)CC2 (stereo not given)	-1	1719	-6	1428	0	1497	.	.	.
CCCCNC(=O)CCn1c(=O)c2ccccc2n(CC(=O)NCCc2ccc(OC)c(OC)c2)c1=O	1	1410	0	1626	3	1580	.	.	.
C/C(=N\NC(=O)C1(C)CC1(Br)Br)c1ccc(NC(=O)c2ccc(C)o2)cc1 (stereo not given)	1	1559	-6	1387	-5	1431	.	.	.
CC1CCc2c(sc(NC(=O)COC(=O)c3ccc(O)cc3)c2C#N)C1 (stereo not given)	-1	1822	-1	1473	0	1747	.	.	.
SMILES	PPARg SRC3 recr	SRC1 TRFRET art	PPARg SRC-1 ag	SRC2 TRFRET art	PPARg SRC2 recr	SRC3 TRFRET art	PPARg SRC2 conf	PPARg SRC1 ag	PPARg SRC3 ag
CC(O)CNc1nc(Cl)c(C#N)s1 (stereo not given)	-2	1801	5	1398	-5	1475	.	.	.
CC(=O)N=c1sc2nc3ccccc3nc2n1N(C(C)=O)C(C)=O	15	2476*	15	1906	26*	1815	44*	31*	29*
S=c1nc(-c2ccccc2Br)[nH][nH]1	13	.	2	1310	4	.	.	.	.
Cc1ccccc1OCC(=O)NC(=S)Nc1ccc2c3c(cccc13)CC2	14	.	8	1639	11	.	.	.	.
O=C(C1=C(O)C(=O)N(Cc2ccco2)C1c1cccnc1)c1cc2ccccc2o1 (stereo not given)	50*	.	33*	2097*	34*	.	21	15	14
O=C(O)c1cccnc1SCC(=O)N1CCCCCC1	8	.	20*	1613	5	.	4	6	1
C=C(C)C1CCC(C)=C1COC(=O)Nc1ccccc1 (stereo not given)	-7	.	-1	1502	2	.	.	.	.
CCSc1nc2c(c(=O)[nH]c(=O)n2C)n1C	4	.	8	1656	15	.	.	.	.
Cn1c(=O)cc(SCC(=O)NCc2ccc(F)cc2)c2ccccc21	16	2122	25*	2135*	18	2264*	22*	18	15
O=C1c2ccccc2-c2onc3ccc(NCc4ccco4)c1c23	21	2253	32*	1951	35*	2084*	23*	14	13
CN(CC1CCCO1)S(=O)(=O)c1ccc(C(=O)Nc2ccc3c(c2)OCO3)cc1 (stereo not given)	3	1902	4	1460	11	1432	.	.	.
C=CCc1cc2c(oc(=O)c3ccccc32)c(C)c1O	19	2491*	28*	2206*	26*	2419*	21	13	14
N#Cc1cc2cc3c(cc2nc1NCCNC(=S)NCCCN1CCOCC1)OCO3	5	1749	-6	1622	1	1769	.	.	.
COc1ccc(-c2cn3cccnc3n2)cc1Br	0	1584	0	1548	1	1496	.	.	.
Cn1cccc1C(=O)NC(=O)COC(=O)c1ccccc1Sc1ccccc1C#N	29*	.	24*	3090*	22*	.	19	19	10
CCOC(=O)CN1C(=O)C2Cc3ccccc3CN2C1=S (stereo not given)	-4	.	-6	1646	-2	.	.	.	.
